According to PubChem BioAssay AID485364 (National Center for Advancing Translational Sciences (NCATS), 2010):
Where “and” joins values, the source holds several entries; their conditions need not be identical. Equal entries are not always repeated. Hit rate of the full screen: of about 360,000 compounds, about 11,000 (3.1%) were called active. About 4% were inconclusive and are not listed. What follows is part of a selection rich in actives, with near analogues and random picks from the rest. Values without a mark were called inactive. The call rests on the fitted dose curve; in most records, active means well fitted inhibition curve with a large enough effect; inconclusive means small, poorly fitted or top-dose-only effect; inactive means no such curve, though single readings can be large or run the other way.

Target: Schistosoma mansoni thioredoxin glutathione reductase (TGR) (UniProt Q962Y6)
Assay: qHTS Assay for the Inhibitors of Schistosoma Mansoni Peroxiredoxins; further: nearly all actives have a fitted effect of over 60% in size
Settings: purified TGR, DTNB reduction, TNB absorbance 405 nm; series mostly up to 114 µM; activity change, negative = inhibition: at the top concentration
Procedure, shortened: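 TGR 20 nM + NADPH 100 uM (dispensed conc.), cpd preinc 15 min RT; start with NADPH (500 uM addition) then DTNB (15 mM addition). Kinetic TNB absorbance, 405 nm filter. Four-parameter Hill fit across titration.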
On the % scale 0 is the no-effect control and ±100 the full control effect; potency means the concentration at half of the fitted maximal effect.

Row | Compound | activity change, negative = inhibition [%] | Potency
1 | Cc1nc(SCC(=O)Nc2ccc(C(=O)O)cc2)n[nH]1 | 10.6 | 
2 | Cc1ccc(S(=O)(=O)c2nc(-c3cccs3)oc2NCc2cccnc2)cc1 | -2.01 | 
3 | O=C(c1ccc(Br)cc1)N(Cc1cccs1)c1ccc(F)cc1 | -2.63 | 
4 | CCn1c2ccccc2c2cc(CN3CCN(Cc4cccc(Cl)c4)CC3)ccc21 | -1.51 | 
5 | Cc1ccc(S(=O)(=O)N2CCCC2C(=O)NCc2ccco2)cc1 (stereo not drawn) |  | 50.1 µM (active)
6 | Cn1c(COc2ccccc2C(C)(C)C)nc2ccccc21 | -12.6 | 
7 | Cc1cc(C)cc(-n2c(SCC(=O)NCC3CCCO3)nc3c([nH]c4ccccc43)c2=O)c1 (stereo not drawn) | 4.33 | 
8 | O=C1c2cccc(OCC(=O)N3N=C(c4cccs4)CC3c3ccc(F)cc3)c2CCN1Cc1ccccc1 (stereo not drawn) | 2.05 | 
9 | O=C(CC1Oc2ccc(Cl)cc2NC1=O)NCc1ccccc1 (stereo not drawn) | -12.8 | 
10 | CCOc1ccc(N(CC)C(=O)c2noc3c2COc2ccc(C)cc2-3)cc1 | -10.9 | 
11 | COC1=C(N2CCOCC2)C(=O)c2ccccc2C1=O |  | 17.8 µM (active)
12 | CSc1nn(Cc2cccc(C)c2)c(N)c1S(=O)(=O)c1ccccc1 | 12.3 | 
13 | CCOC(=O)c1c(S(=O)(=O)NCC(=O)Nc2ccc(Cl)c(C(F)(F)F)c2)c(C)n(C)c1C | -8.26 | 
14 | C=C(C)CNC(=S)Nc1ccc(S(=O)(=O)Nc2cnc3ccccc3n2)cc1 |  | 11.2 µM (active)
15 | CCOC(=O)c1ccc(-n2c(CCC(=O)O)ccc2-c2ccccc2)cc1 |  | 28.2 µM (active) and 50.1 µM (active)
16 | CCC(C)NC(=O)Cn1c(=O)n(-c2ccc(Cl)cc2)c(=O)c2c3c(sc21)CCCC3 (stereo not drawn) | 1.64 | 
17 | Cc1cc2c(cc3c(SCc4cccc(Cl)c4)nnc(C)n32)o1 | 2.97 | 
18 | Cc1ccc(Cl)cc1NC(=O)C(C)n1nnc2sc(-c3ccccc3)cc2c1=O (stereo not drawn) | -5.46 | 
19 | O=C(Nc1ccc(OC(F)(F)F)cc1)C1CCCN(S(=O)(=O)c2ccc(Br)s2)C1 (stereo not drawn) | 12 | 
20 | CCc1ccc(Nc2ncc3c(n2)CC(c2ccco2)CC3=O)cc1 (stereo not drawn) |  | 39.8 µM (active)
21 | COc1ccccc1N1CCN(C(CNC(=O)C(=O)NCc2ccc(C)cc2)c2cccnc2)CC1 (stereo not drawn) | -3.19 | 
22 | COc1cc(Cl)c(C)cc1NC(=O)CSc1nnc(-c2cccnc2)n1Cc1ccco1 |  | 44.7 µM (active)

Row | Compound | activity change, negative = inhibition [%] | Potency
23 | CNC(=O)c1ccc(-c2nc(CN3CCc4ccccc43)c(C)o2)cc1 | -4.91 | 
24 | CN(Cc1ccccc1)S(=O)(=O)c1ccc(F)c(C(=O)Nc2cccc(Cl)c2Cl)c1 | 12.7 | 
25 | COc1ccc(C(=O)Nc2cccc(C(=O)OCc3cc(=O)n4c5c(sc4n3)CCCC5)c2)cc1 | 3.52 | 
26 | Cc1ccccc1C(=O)Nc1cc(C)c(O)c(-c2nc3ccccc3o2)c1 | -2.01 | 
27 | CC(C)(C)OC(=O)N1CCC(c2c(C(=O)NCCc3ccsc3)cnn2-c2ccc(F)cc2F)CC1 | 3.46 | 
28 | CCn1c(C)c(C)c2cc(C(=O)NCCc3cc(OC)ccc3OC)ccc21 | 5.8 | 
29 | O=C(CC1Oc2ccccc2NC1=O)NCc1ccc(F)cc1 (stereo not drawn) | -0.707 | 
30 | O=C(CCS(=O)(=O)c1cc(Br)cc2c1N(C(=O)C1CC1)CC2)Nc1ccc(Br)cc1F | -9.17 | 
31 | CCN1CCN(c2ncc3c(n2)CC(c2ccccc2O)CC3=O)CC1 (stereo not drawn) | 3.56 | 
32 | Cn1c(C(=O)Nc2cccc(C(F)(F)F)c2)cc2c(=O)n3ccccc3nc21 | -5.71 | 
33 | O=C(NCc1ccccc1)c1cccc(NC(=O)N2CCSc3ncccc32)c1 | 0.268 | 
34 | Cc1ccccc1CN1CCC(CNC(=O)c2c(C)oc3ncnc(N4CCCCC4)c23)CC1 | 9.84 | 
35 | CCN(CC(=O)NC(=O)NCc1ccccc1)Cc1nc2ccccc2c(=O)[nH]1 |  | 89.1 µM (active)
36 | CCC1=C/C(=C\c2ccc3c(c2)OCO3)C(=O)S1 |  | 28.2 µM (active)
37 | COc1ccc(Cl)cc1NC(=O)c1sc2nc3c(cc2c1N)CN(C)CC3 | 0.374 | 
38 | Cc1ccc(-c2nc(CS(=O)(=O)CC(=O)NCc3ccccc3Cl)c(C)o2)cc1 | -12.7 | 
39 | CCOC(=O)c1cc(-c2ccccc2)n(CCC(=O)Nc2ccccc2CC)c1C | 9.85 | 
40 | CC1=NC2(CCCc3c2no[n+]3[O-])N(O)C1(C)C (stereo not drawn) |  | 44.7 µM (active)
41 | Nc1c(N(Cc2ccco2)C(=O)c2cccc(F)c2)c(=O)[nH]c(=O)n1Cc1ccccc1 | -25 | 
42 | O=C(Nc1ccccc1Cl)N1CCC(CN2CCCC2)CC1 | -14.6 | 
43 | O=C(CNc1ccc(F)cc1F)NC(=O)NCc1ccco1 |  | 28.2 µM (active)
44 | CC(C)C(=O)NC(=S)Nc1ccccc1F | -28.6 | 

Row | Compound | activity change, negative = inhibition [%] | Potency
45 | COc1ccc(-c2cn3nc(N4CCC(C(=O)Nc5cccc(C)c5C)CC4)sc3n2)cc1 | 1.06 | 
46 | COc1ccccc1-c1cc2nc(C)c(CCC(=O)O)c(C)n2n1 | -1.61 | 
47 | COc1ccccc1NC(=O)/C=C/C(N)=O |  | 2.82 µM (active)
48 | COc1cccc(C(=O)NCC(=O)OCc2cc(=O)n3ccsc3n2)c1 | -12.5 | 
49 | CCOC(=O)c1c(-c2ccccc2)oc2cc(Br)c(O)c(C=O)c12 |  | 15.8 µM (active)
50 | COc1ccc(Nc2ncc(C(=O)Nc3cc(C)ccc3OC)c3ccccc23)cc1 | -2.37 | 
51 | Cc1ccc(-c2nc(CS(=O)CC(=O)N3CCN(c4ncccn4)CC3)c(C)o2)cc1 (stereo not drawn) |  | 7.08 µM (active)
52 | Clc1ccccc1CSc1nncn2c1cc1occc12 | -12.1 | 
53 | O=C(CCCCCn1c(=O)[nH]c2ccccc2c1=O)NCCc1c[nH]c2ccccc12 | 1.93 | 
54 | O=CN1CCN(C2CC(=O)N(c3ccc4c(c3)OCO4)C2=O)CC1 (stereo not drawn) |  | 44.7 µM (active)
55 | O=C(O)c1c(CNCc2cccc(F)c2)c2ccccc2n1Cc1ccccc1 | -14.8 | 
56 | CCOC(=O)c1ccc(NC(=O)CCS(=O)(=O)c2ccc3c(c2)oc(=O)n3C)cc1 | 8.54 | 
57 | Cc1cc(O)c(C(c2ccccc2)N2CCN(c3ccccc3F)CC2)c(=O)n1Cc1ccco1 (stereo not drawn) |  | 3.16 µM (active)
58 | CCOc1ccccc1C(=O)NC1(C(F)(F)F)C(=O)Nc2c1c(=O)[nH]c(=O)n2-c1ccc(F)cc1 (stereo not drawn) | 8.33 | 
59 | CCOc1ccc(NC(=O)c2cc(S(=O)(=O)N3CCCC3)c[nH]2)cc1 | 1.37 | 
60 | Cc1ccc(NC(=O)C2CCN(S(=O)(=O)c3cc(-c4noc(C)n4)ccc3C)CC2)c(C)c1 | 12.2 | 
61 | CCN(Cc1ccccc1)C(=O)c1cn(-c2cccc(OC)c2)c(=O)c2ccccc12 | -14.9 | 
62 | Cc1ccc(Nc2nnc(-c3ccc(C)c(S(=O)(=O)N4CCCCC4)c3)c3ccccc23)cc1 | -0.898 | 
63 | O=C(Cn1c(=O)n(-c2ccc(F)cc2)c(=O)c2sc3ccccc3c21)NC1CCCC1 | 0.259 | 
64 | c1ccc(C2=Nc3cccc4cccc(c34)N2)cc1 |  | 35.5 µM (active)
65 | CCc1ccc(NC(=O)CCS(=O)(=O)c2cc3c(cc2Cl)NC(=O)CO3)cc1 | 5.86 | 
66 | CCOc1ccc(NC(=O)Cn2c(C)ccc(C#N)c2=O)cc1 | -7.32 | 

Row | Compound | activity change, negative = inhibition [%] | Potency
67 | CCc1ccc2oc(-c3ccc(N)cc3)nc2c1 | 5.8 | 
68 | O=C(NNC(=O)c1ccco1)Nc1ccccc1 | 4.12 | 
69 | CCOC(=O)c1c(SCC(=O)Nc2cccc(C)c2C)nc(=O)[nH]c1C | 18.3 | 
70 | CCC(=O)N1CCc2cc(Br)cc(S(=O)(=O)NCc3ccc(Cl)cc3)c21 | 1.1 | 
71 | Cc1cc(C(=O)Nc2cccc(C(F)(F)F)c2)c2c(C)nn(-c3cccc(F)c3)c2n1 | 2.25 | 
72 | CC(C)(C)NC(=O)CSc1nc(-c2ccc(F)cc2)cc(C(F)(F)F)n1 | 3.3 | 
73 | NS(=O)(=O)c1ccc(NC(=S)Nc2ccc(Br)c(Cl)c2)cc1 | -19.3 | 
74 | CCOc1ccccc1NC(=O)CCn1cnnn1 | -2.07 | 
75 | COc1ccc(S(=O)(=O)Nc2cc3c(C(=O)OC(C)C)c(C)oc3c3ccccc23)cc1 | 7.76 | 
76 | CN(C)/C=C1\C=C(c2ccccc2)OC1=O |  | 22.4 µM (active)
77 | Cc1ccc(Cl)cc1-c1ccc(/C=N/n2cnnc2)o1 | 5.78 | 
78 | O=C(CSc1nc(-c2ccccc2)cs1)Nc1cccc([N+](=O)[O-])c1 | 7.7 | 
79 | CCN1C(=O)c2ccccc2Sc2ccc(NC(=O)Cc3ccc(OC)cc3)cc21 | 5.68 | 
80 | COc1ccccc1NC(=O)c1c(Br)cnn1C | 10.4 | 
81 | Cc1cc(C)n2nc(SCC(N)=O)nc2n1 | 1.42 | 
82 | CCOC(=O)C1CCN(C(=O)CSc2c3c(nc4ccc(Cl)cc24)CCCC3)CC1 | -4.41 | 
83 | COc1ccc(-c2nc(C)c(CCNC(=O)c3ccc(C(F)(F)F)cc3)s2)cc1OC | 3.68 | 
84 | Clc1cc(-c2ccc(/C=N/n3cnnc3)o2)ccc1Br | -8.48 | 
85 | Cc1ccc2nc(N3C(=O)C(O)=C(C(=O)c4ccco4)C3c3cccc(O)c3)sc2c1 (stereo not drawn) | -23.4 | 
86 | O=C1CCCC(O)=C1N=Nc1ccc(S(=O)(=O)N2CCOCC2)cc1 |  | 44.7 µM (active)
87 | COC(=O)c1ccc(NC(=O)c2cccc3c2C(=O)N(C2CCCCC2)C3)cc1 | 1.52 | 
88 | COc1cc(NC(=O)CSc2nc3nc(C)c(Cc4ccc(C)cc4)c(C)n3n2)cc(OC)c1OC | 3.82 | 

Row | Compound | activity change, negative = inhibition [%] | Potency
89 | Cc1cc(NS(=O)(=O)c2ccc(NC(=O)c3cccnc3)cc2)nc(C)n1 | -0.523 | 
90 | Cc1ccc(SCC(=O)Nc2ccc3oc(-c4ccccc4C)nc3c2)cc1 | 4.39 | 
91 | Cn1c(=O)c2c(nc(SCC(=O)Nc3ccc(F)cc3)n2Cc2ccc(Cl)cc2)n(C)c1=O | -12 | 
92 | COc1ccc(CCNC(=O)c2cnc3sc(N4CCCCCC4)nn3c2=O)cc1OC | 0.303 | 
93 | Cc1cc([N+](=O)[O-])ccc1NCc1cccc([N+](=O)[O-])c1 | -14 | 
94 | COc1ccc(CNC(=O)c2cc3c(=O)[nH]c4ccc(C)cc4c3s2)c(OC)c1 | 8.13 | 
95 | COc1cc(CN(CC2CCCO2)C(=O)c2ccccc2F)cc(OC)c1OC (stereo not drawn) | -7.23 | 
96 | CC1Cc2cc(/C(O)=C3\C(=O)C(=O)N(CCN4CCOCC4)C3c3ccccc3F)ccc2O1 (stereo not drawn) | -26.7 | 
97 | COc1cccc(N2C(=O)CC(N3CCc4ccccc4C3)C2=O)c1 (stereo not drawn) |  | 39.8 µM (active)
98 | COc1cc(OC)cc(C(=O)OCC(=O)Nc2sccc2C(N)=O)c1 | 3.69 | 
99 | COc1ccc(NC(=O)Cn2c(-c3ccc(OC)cc3)cn(-c3ccc(C)cc3)c2=O)cc1 | -3.25 | 
100 | CCCCCn1c(CCNC(=O)c2ccc(F)cc2)nc2ccccc21 | 0.666 | 
101 | O=C(COc1ccc(Cl)cc1)Nc1ccc2c(c1)OCO2 | 0.171 | 
102 | COC(=O)N(NC(=O)C(O)(C(C)C)C(C)C)c1ccccc1 | -2.07 | 
103 | O=C(NC(=S)NC1CCSC1=O)c1ccccc1F (stereo not drawn) | 2.76 | 
104 | CN(C)c1ccc(C(CNS(=O)(=O)c2cc(F)ccc2F)N2CCOCC2)cc1 (stereo not drawn) |  | 44.7 µM (active)
105 | O=C(Nc1ccc(Sc2ccc(Br)cc2)cc1)c1ccco1 | 7.73 | 
106 | O=[N+]([O-])c1c(NCCO)cc(Sc2nc3ccccc3s2)c2nonc12 |  | 0.1 µM (active)
107 | Cc1cc(/C=C2\SC(=Nc3ccc(N4CCOCC4)cc3)N(C)C2=O)c(C)n1-c1cccnc1 | -22.7 | 
108 | O=C(CSc1nnc2scc(-c3ccc(F)cc3)n12)NCc1ccco1 | -0.356 | 
